Consider 12 compounds from PubChem BioAssay.

The nature of experiment [1]: optical density shifts of acrAB sulA E. coli – strain DRC41, OD650, 48 h, E. coli filamentation inducer project, primary screen (AID 1152).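 Further: E. coli MC1000 strain DRC41 lacking acrAB efflux pump and sulA.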 The following applies: higher = more signal, called active from +8 up or from −8 down.
A short description of experiment [2]: probe aLefty1 binding on compound microarray – biochemical, small-molecule microarray, 635/667 nm fluorescence, primary screen (AID 1153).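 Further: score merges spot fluorescence with signal-to-noise ratio from the scanned slide images.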 The following applies: higher = more signal.
A short description of experiment [3]: plasmodial surface anion channel blockers, osmotic lysis – cell-based, P. falciparum Indochina, OD700, 1 h, primary screen (AID 1154). The following applies: P. falciparum Indochina infected RBC osmotic lysis, higher = more signal, called active from +8 up or from −8 down.
Experiment [4] is described as follows: plasmodial surface anion channel blockers, osmotic lysis – cell-based, P. falciparum Indochina, OD700, 2 h, primary screen (AID 1155).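 Further: lysis reports solute entry through the parasite surface anion channel PSAC.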 As to conditions: P. falciparum Indochina infected erythrocytes, higher = more signal, called active from +8 up or from −8 down.
Experiment [5] can be described thus: changes in parasitized red cell lysis, either direction – P. falciparum Indochina, OD700, 3 h, PSAC antagonist project, primary screen (AID 1156). As to conditions: P. falciparum-infected erythrocytes, osmotic lysis, higher = more signal, called active from +8 up or from −8 down.
Experiment [6] is described as follows: plasmodial surface anion channel blockers, osmotic lysis – cell-based, P. falciparum Indochina, OD700, 18 h, primary screen (AID 1157). The following applies: P. falciparum Indochina infected erythrocytes, osmotic lysis OD700, 18 h; higher = more signal, called active from +8 up or from −8 down.
Experiment [7] in a line: S6 kinase pathway phospho-S6 level changes – cell-based, A549, cytoblot, luminescence, serum-stimulated, primary screen (AID 1158).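 Further: serum-stimulated A549 lung adenocarcinoma cells; signal is phosphorylated S6 detected by cytoblot immunostaining with HRP secondary.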 As to conditions: 5 h, higher = more signal.
The target in experiment [8] is NADPH oxidase 2 (Homo sapiens) (UniProt P04839). The experiment can be described thus: compounds shifting NOX2 Amplex Red fluorescence – cell-based, HEK293-NOX2, PMA-stimulated, NOX inhibitor project, primary screen (AID 1159). Further: test concentration not given here. As to conditions: 45 min, higher = more signal, called active from +8 up or from −8 down.
Experiment [9] addresses NADPH oxidase 4 (Homo sapiens) (UniProt Q9NPH5). In words: compounds shifting NOX4 Amplex Red fluorescence – cell-based, HEK293-NOX4, tetracycline-induced, NOX inhibitor project, primary screen (AID 1160). As to conditions: HEK293-NOX4, Amplex Red H2O2 fluorescence, 45 min; higher = more signal, called active from +8 up or from −8 down.
Experiment [10] has as its target NADPH oxidase 5 (Homo sapiens) (UniProt Q96PH1). In words: compounds shifting NOX5 Amplex Red fluorescence – cell-based, HEK293-NOX5, NOX inhibitor project, primary screen (AID 1161). As to conditions: HEK293-NOX5, ionomycin, 45 min, higher = more signal.

Activity calls are given as the source filed them.

Sequence of NADPH oxidase 2 (Homo sapiens) (P04839 whole entry, looked up): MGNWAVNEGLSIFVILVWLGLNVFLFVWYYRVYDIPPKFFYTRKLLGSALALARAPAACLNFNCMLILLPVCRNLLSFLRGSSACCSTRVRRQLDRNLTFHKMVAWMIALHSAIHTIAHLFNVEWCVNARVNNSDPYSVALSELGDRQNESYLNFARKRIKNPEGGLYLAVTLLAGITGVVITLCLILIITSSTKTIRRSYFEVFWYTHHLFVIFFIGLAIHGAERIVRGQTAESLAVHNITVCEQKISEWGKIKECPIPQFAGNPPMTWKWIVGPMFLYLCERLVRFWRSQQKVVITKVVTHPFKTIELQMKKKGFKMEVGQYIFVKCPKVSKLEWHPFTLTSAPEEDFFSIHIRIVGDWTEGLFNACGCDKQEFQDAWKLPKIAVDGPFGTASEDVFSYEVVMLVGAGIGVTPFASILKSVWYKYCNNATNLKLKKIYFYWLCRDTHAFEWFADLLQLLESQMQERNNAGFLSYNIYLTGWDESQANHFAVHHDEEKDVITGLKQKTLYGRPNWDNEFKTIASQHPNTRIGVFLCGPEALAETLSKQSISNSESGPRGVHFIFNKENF
Sequence of NADPH oxidase 4 (Homo sapiens) (Q9NPH5 whole entry, looked up): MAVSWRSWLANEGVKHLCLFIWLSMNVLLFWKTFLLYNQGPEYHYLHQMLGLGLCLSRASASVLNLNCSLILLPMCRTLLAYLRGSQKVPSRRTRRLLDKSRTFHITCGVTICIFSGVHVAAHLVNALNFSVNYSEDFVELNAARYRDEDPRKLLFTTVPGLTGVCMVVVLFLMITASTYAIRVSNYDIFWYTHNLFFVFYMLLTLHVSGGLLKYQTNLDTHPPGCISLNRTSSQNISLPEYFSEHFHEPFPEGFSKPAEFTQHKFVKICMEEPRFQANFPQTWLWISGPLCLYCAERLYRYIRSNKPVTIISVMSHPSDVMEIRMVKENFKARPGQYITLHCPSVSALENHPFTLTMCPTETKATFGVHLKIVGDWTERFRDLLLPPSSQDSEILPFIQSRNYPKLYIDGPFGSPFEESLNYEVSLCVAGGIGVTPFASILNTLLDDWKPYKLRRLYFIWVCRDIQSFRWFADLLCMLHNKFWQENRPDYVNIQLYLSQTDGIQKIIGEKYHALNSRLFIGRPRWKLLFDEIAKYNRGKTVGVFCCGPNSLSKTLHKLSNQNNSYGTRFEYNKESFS
Sequence of NADPH oxidase 5 (Homo sapiens) (Q96PH1 whole entry, looked up): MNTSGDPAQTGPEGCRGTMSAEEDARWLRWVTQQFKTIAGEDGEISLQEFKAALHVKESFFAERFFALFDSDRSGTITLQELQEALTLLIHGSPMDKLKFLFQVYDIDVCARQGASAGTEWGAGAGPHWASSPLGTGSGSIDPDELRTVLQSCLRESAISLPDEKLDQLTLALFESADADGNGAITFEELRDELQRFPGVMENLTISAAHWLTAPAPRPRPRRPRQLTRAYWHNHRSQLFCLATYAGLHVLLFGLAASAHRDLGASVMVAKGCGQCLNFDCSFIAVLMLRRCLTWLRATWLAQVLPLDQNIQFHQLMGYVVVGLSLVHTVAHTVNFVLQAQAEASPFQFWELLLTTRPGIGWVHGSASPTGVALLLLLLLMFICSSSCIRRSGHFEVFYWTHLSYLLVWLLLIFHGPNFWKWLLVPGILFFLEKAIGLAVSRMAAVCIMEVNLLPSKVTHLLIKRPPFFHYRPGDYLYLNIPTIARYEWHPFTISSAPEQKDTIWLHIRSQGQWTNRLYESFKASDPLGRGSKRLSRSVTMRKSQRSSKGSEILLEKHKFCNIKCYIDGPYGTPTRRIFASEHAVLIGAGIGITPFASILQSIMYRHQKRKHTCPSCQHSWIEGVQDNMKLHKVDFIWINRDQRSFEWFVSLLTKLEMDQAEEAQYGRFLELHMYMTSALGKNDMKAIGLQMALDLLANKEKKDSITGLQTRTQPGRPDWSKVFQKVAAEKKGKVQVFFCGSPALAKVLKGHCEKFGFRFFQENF

In the case of `COC(=O)[C@@]1(Cc2ccc(F)cc2)[C@H]2c3cc(C(=O)N4CCCC4)n(C[C@H](O)CO)c3C[C@H]2CN1C(=O)c1ccccc1`, the z-score in [1] was -1.62 (inactive); in [3], 1.41 (inactive); in experiment [4], 0.542 (inactive); in [5] it was 0.396 (inactive); in experiment [6], 0.668 (inactive); in [7], -0.0929. In addition, the values for the z-score in experiment [8], in experiment [9] and in experiment [10] were 0.709 (inactive), -0.364 (inactive) and -2.49, respectively. The compound further yielded a composite z-score in experiment [2] of 0.873.

With `CCCC=C(CCC)[C@@H](NC(=O)c1ccc(C(=O)OC)cc1)c1ccc(C(=O)OC)cc1`, the z-score in [1] is -1.99 (inactive); in [3], 0.67 (inactive); in experiment [4], 0.409 (inactive); in experiment [5], 1.33 (inactive); in experiment [6], 0.618 (inactive); in [7] it was -0.574. The values for the z-score in [8], in experiment [9] and in experiment [10] were -0.542 (inactive), -3.29 (inactive) and 1.5, respectively. In [2], this compound showed a composite z-score of 0.211.

Consider `COCCOC(=O)N1C(=O)[C@@]2(c3ccccc31)[C@H](C(=O)Nc1nc3ccccc3s1)[C@H]1C(=O)O[C@H](c3ccccc3)[C@H](c3ccccc3)N1[C@@H]2c1ccccc1OCCO`, for which the z-score in experiment [1] is 0.253 (inactive); in [3] it was 4.98 (inactive); in experiment [4] it was 2.57 (inactive); in experiment [5], 0.0618 (inactive); in experiment [6], 1.95 (inactive); in experiment [7] it was -0.0149. Also, the z-score was 1.91 (inactive) in experiment [8], -0.601 (inactive) in [9] and 1.17 in experiment [10]. The composite z-score in [2] came out at 0.941.

For the compound `CCCC[C@@H](O)C1=C(C)Cn2c(=O)n(-c3ccccc3)c(=O)n2[C@H]1CO`, the z-score in experiment [1] was 3.02 (inactive); in [3] it was -0.262 (inactive); in experiment [4] it was -0.957 (inactive); in experiment [5] it was -0.0398 (inactive); in [6], -2.37 (inactive); in experiment [7], 0.916. In addition, the z-score was -0.943 (inactive) in experiment [8], 0.216 (inactive) in experiment [9] and 0.616 in experiment [10]. In [2], this compound came in with a composite z-score of -0.414.

On to `C=CCOC(=O)[C@@H]1[C@H]2C(=O)O[C@H](c3ccccc3)[C@H](c3ccccc3)N2[C@H](c2ccc(OCCOC(=O)[C@@H]3C[C@@H]4C(=O)N[C@@H](CC(C)C)C(=O)N4[C@@H]3c3ccc(O)cc3)cc2)[C@@]12C(=O)Nc1ccc(I)cc12`, for which the z-score was 0.928 (inactive) in experiment [1]; 1.5 (inactive) in experiment [3]; 0.9 (inactive) in [4]; 4.25 (inactive) in experiment [5]; 0.718 (inactive) in experiment [6]; 0.0764 in [7]. Besides, the values for the z-score in [8], in experiment [9] and in experiment [10] were 0.485 (inactive), 0.64 (inactive) and 0.839, respectively. Moreover, the composite z-score in experiment [2] was 1.58.

For `COc1ccc([Si](C)(C)[C@H]2[C@H](CC(=O)N(CCO)Cc3ccccc3)O[C@@]3(C(=O)N(c4ccccc4)c4ccccc43)[C@@H]2C)cc1`, the z-score is -0.79 (inactive) in experiment [1]; 26.5 (active) in experiment [3]; 12.9 (active) in experiment [4]; 0.495 (inactive) in [5]; 2.04 (inactive) in [6]; 0.297 in experiment [7]. Further, the z-score was -0.0743 (inactive) in experiment [8], 0.689 (inactive) in experiment [9] and -1.65 in [10]. In experiment [2], this compound registered a composite z-score of -0.0603.

Consider `C=C(COC)C(=O)CC[C@@H](OC(=O)c1ccccc1-c1ccccc1C(=O)O)c1ccccc1OCCO`, for which the z-score in experiment [1] is -0.564 (inactive); in [3], 5.01 (inactive); in experiment [4] it was 0.281 (inactive); in experiment [5], 1.03 (inactive); in experiment [6], -0.209 (inactive); in experiment [7], -0.813. Further, the z-score in experiment [8] is 0.26 (inactive); in experiment [9] it was -0.182 (inactive); in experiment [10] it was -0.933. The same compound yielded a composite z-score in [2] of -0.103.

Take `COc1cc(Cc2cc3c(c(CCc4ccccc4)n2)[Si](C(C)C)(C(C)C)O[C@H]3c2ccccc2)cc(OC)c1OC`: the z-score was -1.77 (inactive) in experiment [1]; -0.436 (inactive) in experiment [3]; 0.356 (inactive) in experiment [4]; -3.89 (inactive) in experiment [5]; 0.0416 (inactive) in experiment [6]; -0.557 in experiment [7]. Also, the z-score in experiment [8] was 1.25 (inactive); in [9], -2.98 (inactive); in [10], -3.87. In experiment [2], this compound returned a composite z-score of 0.101.

`C=CCOC(=O)[C@H]1[C@@H]2C(=O)O[C@@H](c3ccccc3)[C@@H](c3ccccc3)N2[C@@H](c2ccc(OCCOC(=O)[C@@H]3C[C@@H]4C(=O)N[C@@H](Cc5ccccc5)C(=O)N4[C@@H]3c3ccc(O)cc3)cc2)[C@]12C(=O)Nc1ccc(I)cc12`: the z-score was -0.402 (inactive) in experiment [1]; 4.04 (inactive) in experiment [3]; 2.18 (inactive) in experiment [4]; 2.04 (inactive) in experiment [5]; 1.38 (inactive) in experiment [6]; -0.674 in [7]. The z-score in experiment [8] was 0.972 (inactive); in experiment [9] it was -1.15 (inactive); in [10], 0.885. In addition, in [2], the composite z-score amounted to 0.861.

For the compound `COCCCNC(=O)[C@]1(Cc2ccccc2CN=[N+]=[N-])N=C(c2ccc(OCCCO)cc2)O[C@@H]1c1ccccc1N=[N+]=[N-]`, the z-score was 0.913 (inactive) in experiment [1]; 33.7 (active) in experiment [3]; 31.2 (active) in experiment [4]; 1.91 (inactive) in experiment [5]; 8.54 (active) in experiment [6]; 0.0038 in experiment [7]. In addition, the z-score in experiment [8] was -0.713 (inactive); in experiment [9], 1.06 (inactive); in experiment [10], 1.42. This compound gave a composite z-score in experiment [2] of 0.87.

In the case of `COc1ccc(C(=O)Nc2cccc(CN3C(=O)[C@]4(O[C@H](CC(=O)N(CCO)Cc5ccccc5)[C@@H]([Si](C)(C)c5ccc(OC)cc5)[C@@H]4C)c4ccccc43)c2)cc1`, the z-score in experiment [1] was 0.556 (inactive); in experiment [3], 4.41 (inactive); in experiment [4], 0.614 (inactive); in [5], 0.0064 (inactive); in experiment [6] it was 0.795 (inactive); in [7], 0.805. Moreover, the z-score in experiment [8] was 0.936 (inactive); in experiment [9], 0.871 (inactive); in experiment [10], 3.51. In experiment [2], this compound had a composite z-score of 0.0892.

`COc1cc2c(cc1OC)CN(C(=O)[C@@H]1[C@H]3C(=O)O[C@H](c4ccccc4)[C@H](c4ccccc4)N3[C@H](c3ccc(O)cc3)[C@@]13C(=O)Nc1ccc(C#CC4=CCCCC4)cc13)CC2`: the z-score in experiment [1] was 2.03 (inactive); in [3], 1.18 (inactive); in experiment [4] it was 0.925 (inactive); in experiment [5], 1.2 (inactive); in experiment [6] it was 1.23 (inactive); in [7] it was 0.458. In addition, the z-score in experiment [8] is 1.36 (inactive); in [9] it was 1.03 (inactive); in experiment [10] it was -0.337. The compound further gave a composite z-score in experiment [2] of 0.298.
